Source: PubChem (National Center for Advancing Translational Sciences (NCATS))
JMJD2A Tudor inh = inhibitors of human JMJD2A Tudor domain | O75164 | AlphaScreen JMJD2A-Tudor / H3K4me3 peptide binding | Potency, µM (doses to about 114 µM), inactives show top-dose activity change, negative = inhibition, actives largely listed as inhibitors | actives 4.4% (n = 390,000); note: % is set by controls: 0 for no effect and ±100 for the full control effect; nearly all actives have a fitted effect of over 50% in size
Target sequence (O75164 whole entry, looked up, the tested form may be a part): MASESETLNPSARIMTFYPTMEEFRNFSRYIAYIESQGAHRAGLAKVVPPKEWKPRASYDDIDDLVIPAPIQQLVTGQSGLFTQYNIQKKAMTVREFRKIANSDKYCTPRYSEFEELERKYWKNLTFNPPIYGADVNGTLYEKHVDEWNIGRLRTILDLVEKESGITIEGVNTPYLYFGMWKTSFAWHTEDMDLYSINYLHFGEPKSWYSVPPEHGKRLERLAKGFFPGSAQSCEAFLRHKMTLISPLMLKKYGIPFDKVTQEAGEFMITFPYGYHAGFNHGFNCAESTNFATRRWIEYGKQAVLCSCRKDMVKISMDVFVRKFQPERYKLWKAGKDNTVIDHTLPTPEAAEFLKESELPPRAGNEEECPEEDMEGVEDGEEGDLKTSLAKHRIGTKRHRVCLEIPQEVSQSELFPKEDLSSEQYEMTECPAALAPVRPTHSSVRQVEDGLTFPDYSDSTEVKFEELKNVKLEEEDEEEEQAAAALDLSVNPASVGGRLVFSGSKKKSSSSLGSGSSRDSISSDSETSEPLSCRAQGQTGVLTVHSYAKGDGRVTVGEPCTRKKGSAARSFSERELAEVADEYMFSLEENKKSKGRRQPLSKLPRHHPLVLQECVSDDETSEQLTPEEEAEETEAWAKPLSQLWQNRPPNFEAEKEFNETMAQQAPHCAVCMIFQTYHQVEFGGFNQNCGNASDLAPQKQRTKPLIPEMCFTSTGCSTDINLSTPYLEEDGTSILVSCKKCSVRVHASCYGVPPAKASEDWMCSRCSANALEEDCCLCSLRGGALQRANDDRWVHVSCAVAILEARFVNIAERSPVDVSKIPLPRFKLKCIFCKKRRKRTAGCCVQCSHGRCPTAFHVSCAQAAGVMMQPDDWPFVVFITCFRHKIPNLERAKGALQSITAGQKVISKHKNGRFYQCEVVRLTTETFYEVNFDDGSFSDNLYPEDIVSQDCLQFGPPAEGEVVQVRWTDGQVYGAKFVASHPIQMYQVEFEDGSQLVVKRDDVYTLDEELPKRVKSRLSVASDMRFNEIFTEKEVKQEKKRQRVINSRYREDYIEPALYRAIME
Sfp inh = blocks B. subtilis Sfp PPTase activity | Biochemical Sfp PPTase activity, qHTS | Potency, µM, inactives show largest response in the series, negative = inhibition, usual class: inhibitors | actives 3.5% (n = 310,000) | AID 1490;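 note: the enzyme is Sfp with the accession as filed and its product quenches rhodamine fluorescence; 0% = enzyme reaction without inhibitor and -100% = no enzyme wells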
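Fluorescence-quenching assay with 15 nM Sfp, 5 uM rhodamine-CoA and 12.5 uM BHQ-2-labelled ybbR peptide in pH 7.6 Hepes/MgCl2 buffer. Enzyme was pre-incubated with compound for 15 min at room temperature. Rate was taken from the 30-min fluorescence change (525/598 nm).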
BAZ2B inh = blocks human BAZ2B; AlphaScreen BAZ2B-H3K14Ac peptide displacement; Q9UIF8; Potency, µM (titrated, usually from 114 µM), inactives show top-dose activity change, negative = inhibition, most hits filed as inhibitors; actives 4.4% (n = 360,000); note: % is set by controls: 0 for no effect and ±100 for the full control effect; nearly all actives have a fitted effect of over 60% in size
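AlphaScreen luminescence quantifies BAZ2B engagement of H3K14Ac peptide; the protein and biotinylated peptide are both at 50 nM final, buffer PBS pH 7.4 with 0.01% Tween-20, all steps at room temperature.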
PLK1 PBD inh = PLK1 (human) polo-box domain binding inhibition; P53350; Plk1 PBD binding of FITC phosphopeptide, fluorescence polarization; Potency, µM, for the others: max response, negative = inhibition, hits mostly inhibitors; actives 2.8% (n = 360,000); AID 720504; note: series mostly up to about 57 µM; % is set by controls: 0 for no effect and ±100 for the full control effect; nearly all actives have a fitted effect of over 65% in size
G9a block = G9a (human) methyltransferase inhibition; G9a H3K9 monomethylation, AlphaScreen, 2 h; Potency, µM (series often up to 102 µM), inactives show at the top dose activity, negative = inhibition, hits mostly inhibitors; actives 8.8% (n = 350,000); AID 504332; note: % is set by controls: 0 for no effect and ±100 for the full control effect; nearly all actives have a fitted effect of over 75% in size
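Compounds were preincubated with 20 nM G9a for 15 min, after which biotinylated H3K9 peptide (500 nM) and SAM (20 uM) started a 2 h room-temperature reaction. Monomethylated product was quantified by antibody-based AlphaScreen chemiluminescence.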
HP1b chromo inh = inhibitors of HP1-beta chromodomain binding to methylated histone tails; AID 540317; AlphaScreen HP1-beta / biotin-H3K9me3 peptide binding; actives 0.56% (n = 390,000); Potency, µM (highest dose often 114 µM), inactives show top-dose activity change, negative = inhibition, usual class: inhibitors; P83916; note: nearly all actives have a fitted effect of over 70% in size
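AlphaScreen: HP1-beta (50 nM) preformed 30 min with biotin-H3(1-18)K9me3 peptide (50 nM) in PBS pH 7.4, 0.01% Tween-20. Compound added for 30 min at RT, then streptavidin donor/nickel chelate acceptor beads (10 ug/mL) for 30 min.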
* hit, by the source's call; ? = inconclusive; nt = no result shown; [ ] = remark or other dose. An excerpt weighted towards active compounds, which were near 12% of everything screened. Calls come from the whole dose curve; as a rule, active = well fitted curve in the direction sought with a large enough effect; inconclusive = small, poorly fitted or top-dose-only effect, or another doubt; inactive = no such curve, though single readings can be large; an effect the other way counts as inactive or inconclusive. Potency is the fitted concentration of half-maximal effect.

SMILES	JMJD2A Tudor inh	Sfp inh	BAZ2B inh	PLK1 PBD inh	G9a block	HP1b chromo inh
Cc1ccc(Nc2nnc(SCc3cc(=O)n4ccsc4n3)s2)c(C)c1	-27.2%	-20.7%	-4.2%	-12.4%	35.5µM*	6.0%
O=C1C(=O)N(Cc2ccco2)C(c2cccc(Cl)c2)/C1=C(\O)c1ccc2c(c1)OCCO2 (stereo unspecified)	79.4µM*	?	?	-22.1%	?	-14.3%
CCOc1ccc(NC(=O)c2c(NC(=O)CNCCN3CCOCC3)sc3c2CCC3)cc1	79.4µM*	3.6%	44.7µM*	-2.0%	39.8µM*	3.2%
CCOc1cc(-c2sc(Nc3cc(C)ccc3OC)n[n+]2-c2ccccc2)ccc1OC	56.2µM*	nt	56.2µM*	-23.8%	-41.9%[12.7 µM]	-11.5%
Cc1onc(-c2ccccc2)c1C(=O)NC(=S)NNC(=O)c1ccc(O)cc1	?	-26.8%	3.1%	-9.6%	3.8%[59 µM]	-7.4%
CN1/C(=C\C(=O)COC(=O)c2nccnc2N)C(C)(C)c2ccccc21	-16.6%	nt	-33.2%	2.2%	-8.9%[0.501 µM]	14.2%
COc1ccc2nc(N3CCN(C(=O)c4ccc5ncsc5c4)CC3)sc2c1	-9.2%	nt	-4.3%	-4.4%	-5.5%[0.501 µM]	20.8%
CCc1nn(CC(=O)N2CCC(C)CC2)c(=O)c2cccn12	-16.4%	12.6%	-15.3%	-3.8%	1.9%	23.8%
CCOc1ccc(C2CC(=O)NC2=O)cc1 (stereo unspecified)	-7.0%	11.3%	-2.6%	-4.0%	14.1%	27.9%
O=C(NCc1ccco1)C1CCN(C(=O)c2cc3sccc3n2Cc2ccc(F)cc2)CC1	?	?	?	-16.8%	?	4.0%
Cc1ccc(S(=O)(=O)N2CCOCC2)cc1NC(=O)CSc1nc2ccccc2c(=O)n1Cc1ccccc1	-16.8%	0.4%	-0.3%	-13.5%	19.9%[59 µM]	14.1%
COc1ccc(NC(=O)CSc2nnc3scc(-c4ccc(Cl)cc4)n23)cc1	-3.8%	nt	3.0%	nt	35.0%[59 µM]	73.6%
Cc1c(C(=O)OCC2CCCO2)[nH]c2c1C(=O)CC(c1ccc(N(C)C)cc1)C2 (stereo unspecified)	50.1µM*	-8.5%	44.7µM*	-8.7%	14.1µM*	-5.2%
CCOc1ncccc1C(=O)N1CCN(c2cc(Cl)ccc2C)CC1	50.1µM*	6.3%	-9.0%	21.2µM*	7.5%	-22.9%
CCC(=O)Nc1nnc2n1CCS2	20µM*	nt	-12.9%	nt	25.1µM*	-6.3%[57 µM]
COc1ccc2c(c1OC)C(=O)N1C2SC[C@H]1C(=O)NC1CCCC1 (stereo partly specified)	-24.1%	2.5%	-12.1%	?	?	37.8%
C/C(=N\Nc1ncc(Cl)cc1Cl)c1ccc(N2CCOCC2)cc1	-1.5%	25.1µM*	50.1µM*	-0.9%	56.2µM*	21.1%
COC(=O)c1ccccc1NC(=O)[C@H]1O[C@@H]2OC(C)(C)O[C@@H]2[C@H]2OC(C)(C)O[C@H]21	-15.1%	nt	-1.8%	nt	-31.4%[59 µM]	11.7%
Cc1cccc(NS(=O)(=O)c2ccc(C)c(C(=O)N(C)C3CCN(C)CC3)c2)c1	3.4%	nt	-1.6%	0.0%	?	43.3%
Cc1oc(C(=O)O)cc1COc1ccc2c3c(c(=O)oc2c1C)CCCC3	nt	14.0%	2.1%	nt	-4.6%[59 µM]	nt
Oc1ccccc1/C=N/Nc1nn[nH]n1	56.2µM*	-6.3%	44.7µM*	0.0%	39.8µM*	58.9%
CCN1C(=O)[C@H]2[C@H]3[C@H](O)[C@H](O)C/C(=N/OC[C@@H](O)COCc4ccco4)[C@H]3CC[C@@H]2C1=O	nt	-2.4%	nt	nt	nt	nt
CCN(CC)c1ccc(C=Nc2ccc(C)cc2)c(O)c1	-1.7%	-16.8%	14.3%	-11.2%	?	72.3%
O=C(O)/C=C/C(=O)Nc1ccc(SC(F)(F)C(F)(F)C(F)(F)F)cc1	13.0%	21.6%	-38.1%	?	-49.4%	57.3%
O=C(CN(c1ccccc1)S(=O)(=O)c1ccccc1)NCCSCc1ccco1	56.2µM*	-19.7%	50.1µM*	-10.4%	?	-16.3%
SMILES	JMJD2A Tudor inh	Sfp inh	BAZ2B inh	PLK1 PBD inh	G9a block	HP1b chromo inh
O=C(CN1CCNCC1)NC1CCCCC1	nt	9.7%	nt	nt	-6.1%[12.7 µM]	nt
COc1ccc(Cn2nnc3c(=O)[nH]c(C4CCN(C(=O)c5ccc(C)cc5)CC4)nc32)cc1OC	-14.6%	nt	-2.7%	nt	12.0%[59 µM]	15.4%
C=C(CN(C)C)C(=O)c1ccc2c(c1)OCO2	14.1µM*	nt	nt	15µM*	nt	?
CCOC(=O)c1c(NC(=O)CSc2nncs2)sc(C)c1C	-12.5%	-8.0%	?	-3.6%	10µM*	14.1%
CSc1ccc(CNc2ccccn2)cc1	-24.0%	0.5%	-10.1%	-9.5%	44.7µM*	4.1%
COc1ccc(NC(=O)CCN2CCCCCC2)c(OC)c1	-16.6%	16.0%	-2.8%	-10.2%	?	10.4%
Cc1cc(=S)c2ccccc2[nH]1	?	56.2µM*	?	?	2µM*	10.8%
COc1ccc(OC)c(NC(=O)CSC2=C(C#N)C(c3ccco3)C3=C(CCCC3=O)N2)c1 (stereo unspecified)	?	-17.7%	-10.5%	-7.5%	12.3%[12.7 µM]	-13.0%
CCOc1ccc(/C=N/Nc2nc(=O)[nH]nc2C)cc1OC	?	25.1µM*	-2.0%	-9.0%	-34.5%	28.9%
COc1ccc(NC(=S)Nn2cnnc2)c(OC)c1	?	17.8µM*	?	21.2µM*	5.01µM*	?
CN(CC(=O)O)Cc1nc2ccccc2[nH]1	-71.2%	89.1µM*	20µM*	-0.1%	1.26µM*	32.4%
Cc1c(C(=O)N(C)C)sc2c1c(=O)n(-c1ccc(Cl)cc1)c(=O)n2Cc1ccccc1F	-6.4%	nt	-6.8%	nt	5.4%[59 µM]	35.3%
O=C1CC(Sc2nnc(-c3ccccc3O)o2)C(=O)N1c1ccccc1 (stereo unspecified)	?	56.2µM*	?	?	7.94µM*	4.9%
CCN(CC)c1ccc(NC(=O)COCc2cc(-c3ccc4c(c3)OCO4)on2)c(C)c1	20µM*	nt	22.4µM*	nt	4.47µM*	?
C=CCNc1nc(C(=O)OCC(=O)Nc2cccc(SC)c2)cs1	?	nt	79.4µM*	-5.6%	56.2µM*	1.5%
Cc1cs/c(=N/C(=S)Nc2ccccc2)n1C	-2.1%	3.0%	-38.1%	-2.1%	-1.4%[59 µM]	5.5%
CC(=O)Nc1ccc(S(=O)(=O)NC2(C(F)(F)F)C(=O)Nc3c2c(=O)[nH]c(=O)n3Cc2ccco2)cc1 (stereo unspecified)	-1.4%	10.0%	-20.8%	0.0%	56.2µM*	nt
COCc1nnc(NC(=O)CSCc2ccccc2)s1	-14.1%	-26.2%	?	21.2µM*	15.5%[0.0925 µM]	8.7%
CCOc1ccccc1NC(=O)N1CCC(NC(=O)c2cccc(C)c2)CC1	-32.1%	-25.1%	12.9%	-15.5%	31.6µM*	3.7%
